EC50 data for one compound are collected here from PubChem BioAssay AID588502 (Sanford-Burnham Center for Chemical Genomics, 2011).

Results with a measured potency or affinity are listed apart. Unmarked numbers belong to inactive results. How the calls were made is not given here.

This experiment can be described thus: dose response, counter-screen, biochemical, fluorescence, single-stranded RNase substrate (AID 588502). Particulars: oligo substrate without MazF, fluorescence increase, 5 h. In general terms: Counterscreens check selectivity or assay interference.

Turning to `CC1CCC(=NNS(=O)(=O)c2ccc([N+](=O)[O-])cc2)CC1` (stereo unspecified), the EC50 is above 99 µM.

For orientation: EC50 means the concentration giving half of the maximal effect.
